Assay results taken from PubChem BioAssay (EPA / NIEHS).
Results filed as inconclusive are left out. Active and inactive are the calls of the source. Rule for the calls: active = hit-call score of the fitted dose curve at least 0.9, where 1 is the maximum; inconclusive = response in the unintended direction; inactive = score below 0.9.

Legend:
[1] = molecular target: human Elastase, ELANE (gene 1991) (UniProt P08246); test: NVS_ENZ_hElastase: NovaScreen (NVS) Enzymatic Assay for human Elastase (AID 2283153)
Sequence of human Elastase, ELANE (gene 1991) (P08246 whole entry, looked up): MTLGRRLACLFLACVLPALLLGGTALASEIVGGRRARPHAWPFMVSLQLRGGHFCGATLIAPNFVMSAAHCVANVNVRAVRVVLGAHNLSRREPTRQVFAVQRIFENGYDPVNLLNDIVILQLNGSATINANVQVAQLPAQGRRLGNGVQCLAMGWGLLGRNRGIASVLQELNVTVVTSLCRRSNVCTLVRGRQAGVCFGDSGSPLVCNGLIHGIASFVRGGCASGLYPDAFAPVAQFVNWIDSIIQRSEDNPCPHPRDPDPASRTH
In short: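 Concentration-response to 50 uM max, run singly for chemicals passing a threshold (e.g., 30% inhibition) in a duplicate 25 uM single-point screen. Neutrophil-derived human elastase, absorbance read-out of enzyme activity at 1.5 h; DMSO baseline.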

[2] = molecular target: human Dual Specificity Protein Phosphatase 3 (DUSP3), DUSP3 (gene 1845) (UniProt P51452); test: NVS_ENZ_hDUSP3: NovaScreen (NVS) Enzymatic Assay for human Dual Specificity Protein Phosphatase 3 (DUSP3) (AID 2283152);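 note: phosphatase activity of recombinant human DUSP3 on a fluorogenic substrate without cells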
Sequence of human Dual Specificity Protein Phosphatase 3 (DUSP3), DUSP3 (gene 1845) (P51452 whole entry, looked up): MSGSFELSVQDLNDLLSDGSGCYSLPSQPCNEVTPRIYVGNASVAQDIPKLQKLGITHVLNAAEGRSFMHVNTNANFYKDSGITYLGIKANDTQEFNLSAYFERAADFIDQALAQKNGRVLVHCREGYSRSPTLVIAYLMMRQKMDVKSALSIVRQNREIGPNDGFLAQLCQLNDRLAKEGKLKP
In short: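 Cell-free fluorescence-intensity enzyme activity assay with recombinant protein and substrate; loss of signal fitted relative to DMSO baseline. Primary screen in duplicate at 25 uM, actives then run in concentration series; measured 0 h after dosing.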

[3] = molecular target: human Ephrin type-A Receptor 1 (EphA1), EPHA1 (gene 2041) (UniProt P21709); test: NVS_ENZ_hEphA1: NovaScreen (NVS) Enzymatic Assay for human Ephrin type-A Receptor 1 (EphA1) (AID 2283158);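 note: activity is signal loss versus DMSO meaning EphA1 kinase inhibition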
Sequence of human Ephrin type-A Receptor 1 (EphA1), EPHA1 (gene 2041) (P21709 whole entry, looked up): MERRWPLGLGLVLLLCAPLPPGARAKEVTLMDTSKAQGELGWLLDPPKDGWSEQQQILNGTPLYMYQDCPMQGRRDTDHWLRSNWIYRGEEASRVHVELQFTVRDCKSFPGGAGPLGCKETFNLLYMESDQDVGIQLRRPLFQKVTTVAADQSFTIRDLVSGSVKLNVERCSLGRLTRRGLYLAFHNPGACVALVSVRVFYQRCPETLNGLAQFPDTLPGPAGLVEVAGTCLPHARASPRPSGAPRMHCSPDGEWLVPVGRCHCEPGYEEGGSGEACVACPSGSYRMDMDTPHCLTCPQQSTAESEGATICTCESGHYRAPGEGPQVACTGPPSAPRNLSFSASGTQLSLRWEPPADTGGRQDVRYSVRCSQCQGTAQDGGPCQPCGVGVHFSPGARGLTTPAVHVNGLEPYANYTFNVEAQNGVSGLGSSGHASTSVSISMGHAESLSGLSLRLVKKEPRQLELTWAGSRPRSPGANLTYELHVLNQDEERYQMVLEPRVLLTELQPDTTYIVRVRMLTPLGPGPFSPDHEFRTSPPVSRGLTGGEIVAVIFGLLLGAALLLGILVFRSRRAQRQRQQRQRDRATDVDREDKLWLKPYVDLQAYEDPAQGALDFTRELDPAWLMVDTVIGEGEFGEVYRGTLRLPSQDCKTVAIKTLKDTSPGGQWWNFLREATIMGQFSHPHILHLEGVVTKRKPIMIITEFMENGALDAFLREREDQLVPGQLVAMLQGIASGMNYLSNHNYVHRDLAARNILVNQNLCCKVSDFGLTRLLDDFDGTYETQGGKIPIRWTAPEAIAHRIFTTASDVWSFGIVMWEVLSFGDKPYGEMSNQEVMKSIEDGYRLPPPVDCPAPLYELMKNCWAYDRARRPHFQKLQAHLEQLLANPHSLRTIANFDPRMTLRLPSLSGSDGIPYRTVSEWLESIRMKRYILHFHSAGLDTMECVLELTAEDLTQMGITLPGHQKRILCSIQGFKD
In short: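 Chemicals first tested in duplicate at 25 uM against recombinant EphA1 with a fluorescent substrate; those passing threshold went to singleton dose-response topping at 50 uM. Activity read 1 h later as mobility-shift fluorescence, loss of signal relative to DMSO.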

[4] = molecular target: human FYN Proto-Oncogene, Src family Tyrosine Kinase (Fyn), FYN (gene 2534) (UniProt P06241); test: NVS_ENZ_hFyn: NovaScreen (NVS) Enzymatic Assay for human FYN Proto-Oncogene, Src family Tyrosine Kinase (Fyn) (AID 2283161)
Sequence of human FYN Proto-Oncogene, Src family Tyrosine Kinase (Fyn), FYN (gene 2534) (P06241 whole entry, looked up): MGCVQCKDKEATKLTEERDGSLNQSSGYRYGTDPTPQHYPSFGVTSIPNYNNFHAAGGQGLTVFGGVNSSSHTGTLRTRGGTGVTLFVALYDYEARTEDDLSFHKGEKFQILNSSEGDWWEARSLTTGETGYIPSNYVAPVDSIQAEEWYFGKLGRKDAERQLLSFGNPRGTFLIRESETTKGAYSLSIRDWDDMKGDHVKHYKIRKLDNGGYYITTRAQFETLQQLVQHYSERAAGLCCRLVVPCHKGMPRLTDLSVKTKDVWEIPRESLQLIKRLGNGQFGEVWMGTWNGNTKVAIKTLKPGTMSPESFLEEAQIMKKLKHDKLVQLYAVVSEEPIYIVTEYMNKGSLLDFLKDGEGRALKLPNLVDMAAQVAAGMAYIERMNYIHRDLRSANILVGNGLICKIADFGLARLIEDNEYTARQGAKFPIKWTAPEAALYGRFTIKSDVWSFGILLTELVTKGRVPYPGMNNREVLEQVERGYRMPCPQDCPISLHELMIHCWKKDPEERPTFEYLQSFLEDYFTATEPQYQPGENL
In short: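 Cell-free kinase activity read by fluorescence after mobility-shift separation of substrate and product, 1 h post-dose. Initial single concentration 25 uM in duplicate, then concentration-response follow-up; DMSO baseline.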

[5] = molecular target: Histone deacetylase 3 (Homo sapiens) (UniProt O15379); test: NVS_ENZ_hHDAC3: NovaScreen (NVS) Enzymatic Assay for human Histone Deacetylase 3 (HDAC3) (AID 2283163)
Sequence of Histone deacetylase 3 (Homo sapiens) (O15379 whole entry, looked up): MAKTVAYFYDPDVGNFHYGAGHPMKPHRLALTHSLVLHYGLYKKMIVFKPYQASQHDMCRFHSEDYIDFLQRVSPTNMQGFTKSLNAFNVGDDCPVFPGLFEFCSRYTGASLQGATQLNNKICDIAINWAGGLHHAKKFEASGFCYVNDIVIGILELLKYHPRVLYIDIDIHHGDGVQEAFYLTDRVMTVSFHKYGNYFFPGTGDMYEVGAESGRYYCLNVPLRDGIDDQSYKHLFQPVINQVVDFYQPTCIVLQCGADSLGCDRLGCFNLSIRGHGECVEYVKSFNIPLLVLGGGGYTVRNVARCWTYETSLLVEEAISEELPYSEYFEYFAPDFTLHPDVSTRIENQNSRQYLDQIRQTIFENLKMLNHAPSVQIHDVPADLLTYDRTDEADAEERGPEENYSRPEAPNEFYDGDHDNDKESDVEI
In short: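 Cell-free enzyme format: loss of fluorescent product after mobility-shift separation, 1 h incubation, recombinant human HDAC3. Single 25 uM duplicate screen first, then concentration series to a 50 uM top for hits; DMSO as baseline.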

[6] = molecular target: Glycogen synthase kinase-3 beta (Homo sapiens) (UniProt P49841); test: NVS_ENZ_hGSK3b: NovaScreen (NVS) Enzymatic Assay for human Glycogen Synthase Kinase-3 beta (GSK3b) (AID 2283165)
Sequence of Glycogen synthase kinase-3 beta (Homo sapiens) (P49841 whole entry, looked up): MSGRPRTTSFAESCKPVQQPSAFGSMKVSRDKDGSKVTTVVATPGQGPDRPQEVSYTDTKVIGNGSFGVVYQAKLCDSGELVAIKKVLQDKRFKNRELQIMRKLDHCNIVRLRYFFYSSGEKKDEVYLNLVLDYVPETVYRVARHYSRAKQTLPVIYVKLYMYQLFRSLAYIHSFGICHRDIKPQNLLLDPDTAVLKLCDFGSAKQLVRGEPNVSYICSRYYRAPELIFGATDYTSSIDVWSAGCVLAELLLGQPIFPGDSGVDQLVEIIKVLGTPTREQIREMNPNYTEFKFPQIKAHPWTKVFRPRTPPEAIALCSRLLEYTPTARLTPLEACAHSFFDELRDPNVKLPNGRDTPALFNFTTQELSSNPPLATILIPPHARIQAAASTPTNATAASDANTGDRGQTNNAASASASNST
In short: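 Recombinant enzyme with specific fluorescent substrate, 1 h, product separated by electrophoretic mobility shift. Primary duplicate screen at 25 uM; actives (e.g. 30% inhibition) followed in singleton concentration-response to 50 uM. Signal loss fitted versus DMSO.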

[7] = molecular target: human c-Jun N-terminal Kinases (JNK2), MAPK9 (gene 5601) (UniProt P45984); test: NVS_ENZ_hJNK2: NovaScreen (NVS) Enzymatic Assay for human c-Jun N-terminal Kinases (JNK2) (AID 2283171)
Sequence of human c-Jun N-terminal Kinases (JNK2), MAPK9 (gene 5601) (P45984 whole entry, looked up): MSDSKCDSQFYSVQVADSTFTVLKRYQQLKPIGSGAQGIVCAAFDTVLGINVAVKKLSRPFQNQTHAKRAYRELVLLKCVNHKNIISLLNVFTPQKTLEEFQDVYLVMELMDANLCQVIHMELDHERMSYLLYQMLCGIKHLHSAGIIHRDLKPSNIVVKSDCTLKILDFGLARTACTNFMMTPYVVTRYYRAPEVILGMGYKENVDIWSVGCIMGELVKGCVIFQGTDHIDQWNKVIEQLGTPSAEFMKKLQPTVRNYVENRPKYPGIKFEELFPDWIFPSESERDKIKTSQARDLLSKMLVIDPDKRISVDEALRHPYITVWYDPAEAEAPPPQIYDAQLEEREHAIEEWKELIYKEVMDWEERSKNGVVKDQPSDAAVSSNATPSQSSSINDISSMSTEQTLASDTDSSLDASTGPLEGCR
In short: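 Chemicals first tested in duplicate at 25 uM, then in singleton concentration series up to 50 uM, against extracted JNK2 enzyme. Activity loss read by fluorescence with mobility-shift separation 1 h post-dose; DMSO baseline.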

[8] = molecular target: human LYN Proto-Oncogene, Src family Tyrosine Kinase (LynA), LYN (gene 4067) (UniProt P07948); test: NVS_ENZ_hLynA: NovaScreen (NVS) Enzymatic Assay for human LYN Proto-Oncogene, Src family Tyrosine Kinase (LynA) (AID 2283173)
Sequence of human LYN Proto-Oncogene, Src family Tyrosine Kinase (LynA), LYN (gene 4067) (P07948 whole entry, looked up): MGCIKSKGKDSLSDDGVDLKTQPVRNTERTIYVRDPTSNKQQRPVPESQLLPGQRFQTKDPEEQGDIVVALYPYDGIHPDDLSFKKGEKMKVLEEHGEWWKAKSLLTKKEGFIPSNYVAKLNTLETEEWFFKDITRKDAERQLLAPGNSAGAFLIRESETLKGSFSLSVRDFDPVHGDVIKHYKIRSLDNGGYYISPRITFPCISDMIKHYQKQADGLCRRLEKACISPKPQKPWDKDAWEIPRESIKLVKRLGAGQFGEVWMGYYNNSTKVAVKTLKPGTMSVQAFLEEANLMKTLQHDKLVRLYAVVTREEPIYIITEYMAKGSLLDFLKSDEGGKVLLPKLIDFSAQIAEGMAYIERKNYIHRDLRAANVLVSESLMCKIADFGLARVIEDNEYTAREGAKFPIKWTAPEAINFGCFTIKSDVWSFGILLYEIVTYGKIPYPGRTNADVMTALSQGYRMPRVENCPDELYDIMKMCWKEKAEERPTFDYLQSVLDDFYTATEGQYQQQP
In short: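 Recombinant kinase with fluorescent substrate; product separated from substrate by electrophoretic mobility shift and read 1 h after dosing. Duplicate screen at 25 uM, then concentration-response up to 50 uM; activity scored as signal loss against DMSO.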

[9] = molecular target: human Janus Kinase 2 (Jak2), JAK2 (gene 3717) (UniProt O60674); test: NVS_ENZ_hJak2: NovaScreen (NVS) Enzymatic Assay for human Janus Kinase 2 (Jak2) (AID 2283169)
Sequence of human Janus Kinase 2 (Jak2), JAK2 (gene 3717) (O60674 whole entry, looked up): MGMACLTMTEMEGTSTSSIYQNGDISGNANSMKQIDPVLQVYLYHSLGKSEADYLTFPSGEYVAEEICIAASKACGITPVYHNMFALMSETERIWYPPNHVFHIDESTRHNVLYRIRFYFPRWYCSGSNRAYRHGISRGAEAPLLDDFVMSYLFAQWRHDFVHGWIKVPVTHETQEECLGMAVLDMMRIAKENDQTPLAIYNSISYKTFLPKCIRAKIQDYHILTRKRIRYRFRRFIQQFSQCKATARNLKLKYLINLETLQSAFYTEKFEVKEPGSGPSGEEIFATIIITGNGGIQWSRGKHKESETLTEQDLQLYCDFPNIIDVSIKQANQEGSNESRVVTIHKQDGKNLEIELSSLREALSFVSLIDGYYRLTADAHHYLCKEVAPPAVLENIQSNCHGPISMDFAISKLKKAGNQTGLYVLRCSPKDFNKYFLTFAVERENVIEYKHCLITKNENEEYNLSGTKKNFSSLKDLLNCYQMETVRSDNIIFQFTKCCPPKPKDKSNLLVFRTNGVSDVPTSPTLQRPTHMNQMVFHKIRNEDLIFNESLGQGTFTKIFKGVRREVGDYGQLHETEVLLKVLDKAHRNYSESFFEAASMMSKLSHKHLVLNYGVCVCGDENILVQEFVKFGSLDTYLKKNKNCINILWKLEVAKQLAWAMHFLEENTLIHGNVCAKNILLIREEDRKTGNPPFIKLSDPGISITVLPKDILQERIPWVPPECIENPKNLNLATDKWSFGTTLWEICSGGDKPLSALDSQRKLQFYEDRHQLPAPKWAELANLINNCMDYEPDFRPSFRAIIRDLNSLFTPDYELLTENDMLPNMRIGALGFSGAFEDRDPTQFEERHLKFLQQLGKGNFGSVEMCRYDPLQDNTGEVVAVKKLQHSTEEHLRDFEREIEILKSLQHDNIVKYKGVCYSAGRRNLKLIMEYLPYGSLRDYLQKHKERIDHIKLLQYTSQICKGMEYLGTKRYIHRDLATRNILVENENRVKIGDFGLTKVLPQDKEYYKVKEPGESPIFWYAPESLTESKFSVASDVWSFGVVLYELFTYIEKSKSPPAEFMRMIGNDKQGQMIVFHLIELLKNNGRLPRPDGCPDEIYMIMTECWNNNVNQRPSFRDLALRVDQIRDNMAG
In short: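 Single-point duplicate screen at 25 uM, with hits run in concentration series to a 50 uM top dose. Substrate-product separation by mobility shift with fluorescence detection, 1 h post-dosing; DMSO baseline.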

`CCCCC(CC)COC(=O)c1ccc(C(=O)OCC(CC)CCCC)cc1` (centres undefined) was tested, and the outcome [1] was “inactive”.

For `CCC(C)(C)C(=O)O[C@H]1C[C@@H](C)C=C2C=C[C@H](C)[C@H](CC[C@@H]3C[C@@H](O)CC(=O)O3)[C@H]21`, the AC50 [2] was 12.1 µM (active) and the outcome [1] was “inactive”.

`Cc1ccc(N)cc1O` was tested, and the outcome [3] was “inactive”, the outcome [4] was “inactive” and the outcome [5] was “inactive”. The outcome [6] was “inactive”, the outcome [7] was “inactive” and the outcome [8] was “inactive”.

In the case of `COc1ccc2sc(C(=O)Nc3nnn[nH]3)c(OC(C)C)c2c1`, the outcome [1] is reported as “inactive”, the outcome [3] is reported as “inactive” and the AC50 [6] is reported as 1.42 µM (active). The AC50 [9] was 8.74 µM (active).

For `CCCC(=O)OCC`, the outcome [6] was “inactive”.

In the case of `CCCCC(CC)COC(=O)CCCCCCCCC(=O)OCC(CC)CCCC` (centres undefined), the AC50 [1] is reported as 23.4 µM (active).

For `Nc1ccc(Nc2ccccc2)cc1`, the AC50 [2] was 7.11 µM (active).

`CC(C)CCO` was tested, and the outcome [3] was “inactive”.

With `Oc1ccc2c(c1)-c1ccccc1C2` the AC50 [1] was 23 µM (active).

`CC1=CC(=O)CC(C)(C)C1` was tested, and the outcome [6] was “inactive”.

`O=C(O)CC(O)C(=O)O` (centres undefined) was tested, and the outcome [5] was “inactive” and the outcome [9] was “inactive”.

`CC[C@H]1CC[C@H](NCc2cc3c(cc2OC)[C@H]2C[C@H]2C(=O)N3C)[C@H](c2ccccc2)N1` was tested, and the outcome [9] was “inactive”.

In the case of `Cn1c(=O)cc(Oc2ccc(F)cc2F)c2cnc(NCC(C)(C)O)nc21`, the AC50 [7] is reported as 0.00703 µM (active).

For `O=C(O)c1cccc(N(Cc2cccnc2)c2ccc(OC(F)F)c(OC(F)F)c2)c1`, the AC50 [7] was 4.96 µM (active).
